In assay [1] the target is T1, Aspartate--tRNA(Asp/Asn) ligase (Mycobacterium tuberculosis (strain ATCC 25618 / H37Rv)) (UniProt P9WFW3). Note: in the data most compounds retested in dose-response had high values.
T1 sequence (whole entry): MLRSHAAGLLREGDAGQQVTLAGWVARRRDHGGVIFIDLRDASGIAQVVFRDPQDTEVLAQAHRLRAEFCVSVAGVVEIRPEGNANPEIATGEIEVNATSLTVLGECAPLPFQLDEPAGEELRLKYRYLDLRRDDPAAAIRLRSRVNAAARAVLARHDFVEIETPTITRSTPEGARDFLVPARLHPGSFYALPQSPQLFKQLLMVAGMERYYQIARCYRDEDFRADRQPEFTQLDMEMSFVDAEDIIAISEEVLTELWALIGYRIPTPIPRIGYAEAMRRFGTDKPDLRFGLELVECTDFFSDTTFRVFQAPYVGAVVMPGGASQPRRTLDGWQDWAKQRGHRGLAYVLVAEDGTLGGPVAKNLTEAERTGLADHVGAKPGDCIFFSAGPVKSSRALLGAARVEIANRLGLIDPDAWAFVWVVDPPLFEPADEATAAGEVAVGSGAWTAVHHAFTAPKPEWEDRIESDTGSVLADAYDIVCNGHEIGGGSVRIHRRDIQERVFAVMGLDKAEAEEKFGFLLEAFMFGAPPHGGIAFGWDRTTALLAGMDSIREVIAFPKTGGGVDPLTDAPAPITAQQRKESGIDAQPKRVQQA
Description: Assay for Asp RNA synthetase-1 from Mycobacterium tuberculosis. Set-up: scale not given: direction of the effect not stated beside the values. Particulars: 30 µM. In kind it is functional.

The target of assay [2] is Shiga toxin 2 (Escherichia coli O157:H7) (UniProt P09385+P09386). Description: E. coli 0.157:H7 Shiga Toxin SOP - stx2 screening assay. The assay is classed as functional. The arrangement: scale not given: direction of the effect not stated beside the values. The conditions noted are these: 30 µM.

As for `CCN(Cc1cccc2c1OCO2)C(=O)Nc1ccncc1`, the values for the Percent Effect in assay [1] and in assay [2] were -0.0463% and -14.2%, respectively.
The matching figures for `Cc1c(CN2CCCC(c3[nH]ncc3S(C)(=O)=O)C2)cnn1C` (stereo unspecified): -0.927% and -23.4%.
For `CN(C)C(=O)N1C[C@H]2CN(Cc3cccc(F)c3)C(=O)[C@H]2C1`, in that order: -2.95% and -2.65%.
With `Cc1ccc(CN2CCCC3(COCCN(Cc4c[nH]nn4)C3)C2)o1` (stereo unspecified), the Percent Effect in assay [1] was 4.69%; in assay [2] it was -4.03%.
The matching figures for `COc1cc2nc3n(c(=O)c2cc1OC)CCN(C)CC3`: -1.59% and -7.54%.
For `COc1cccc(CCC(=O)N2CCCCC2Cn2cccn2)c1` (stereo unspecified), in that order: 1.44% and 22.5%.
The matching figures for `COc1ncc(C2CC(=O)NCc3nc4ccccn4c32)cn1` (stereo unspecified): -1.4% and 15%.
With `CC(c1nc(C2CC2)no1)N1CCN(c2ccc(C#N)cn2)CC1` (stereo unspecified), the Percent Effect in assay [1] was -0.15%; in assay [2], -13.8%.
For `CC(C)C(=O)NCCCn1ncc2c(Cl)cccc21`, in that order: 16.5% and -6.02%.
Consider `O=C(c1ccc(O)c(Cl)c1)N1CCC(c2n[nH]c(C3CC3)n2)CC1`, for which the Percent Effect was -0.597% in assay [1] and 0.843% in assay [2].
`Cc1ccc(C(O)CNCc2c(C(C)C)nn(C)c2N(C)C)cc1` (stereo unspecified): the Percent Effect in assay [1] is -5.77%; in assay [2], 10.4%.
For `Cc1cc(C(=O)N2Cc3ccccc3OC3(CCOCC3)C2)nc(N)n1`, in that order: 0.67% and 3.58%.
For the compound `c1cnn(Cc2cn3c(n2)CN(Cc2nccs2)CC3)c1`, the Percent Effect was -2.35% in assay [1] and -23.5% in assay [2].
The matching figures for `O=C1CC(c2ccncc2)C2(CCN(CCO)CC2)N1` (stereo unspecified): -1.48% and -4.07%.
For `Cc1cc(CNCc2c(C)nn(C)c2N2CCOCC2)no1`, in that order: -2.57% and 16.5%.
The matching figures for `CCn1c(C(=O)N2CCN(C(=O)COC)CC2)cc2ccccc21`: -7.07% and -41.5%.
For `O=C([C@@H]1CCO[C@@H]2CCN(Cc3cccnc3)C[C@H]21)N1CCCCO1`, the Percent Effect was 6.53% in assay [1] and -26.6% in assay [2].
For `CCc1nc2n(n1)CC(NCC(=O)Nc1cc(C)on1)CC2` (stereo unspecified), in that order: -3.4% and 3.33%.

The values above are taken from ChEMBL document CHEMBL3988442, “University of Dundee, Small-Polar-MMV Screening Library” (2021).
